Experimental data as given in PubChem BioAssay.
Active and inactive are the calls of the source.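 How the source made its calls, unless noted: active means fluorescence slope after compound addition differing from the mean of all screened samples at 99.7% confidence, in either direction; inactive means the rest.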

Key:
[1] = inhibitors of TNFa-induced NFkB p65 translocation, primary screen, imaging, HUVEC, MLSMR starter and 10KST1 sets (AID 438;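 active means inhibition above 20% together with a positive visual image hit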;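 further: compound added about 3h40 before a 20 min TNFalpha stimulation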;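 on inhibition: signal is the nuclear over cytoplasmic p65 intensity ratio per well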); details: HUVEC TNFa-induced p65 nuclear translocation; cell count: measured here: nuclei count (cytotoxicity indicator), at 2.08 µM; inhibition: at 2 µM, stronger effect = higher value, 0% TNFa-plus-vehicle, 100% no-TNFa wells
[2] = inhibitors of mutant huntingtin aggregation, primary screen, imaging, exon1htt(103Q)mCFP cells, high-content imaging (AID 483;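 active means visual image review flags a hit and inhibition of aggregation exceeds 20%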;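 further: compound exposure lasted 3 days before fixation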;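 on nuclei count: percent of the per-plate median nuclei count of sample wells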); details: exon1htt(103Q)mCFP cell line, aggregate imaging, at 2 µM; inhibition of aggregation: stronger effect = higher value; nuclei count: measured here: cell count, toxicity
[3] = inhibitors of E-selectin induction by TNFa, primary screen, imaging, HUVEC, immunofluorescence, MLSMR starter and 10KST1 sets (AID 487;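 active means visually confirmed hit in the image check and inhibition above 20%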;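 on inhibition: signal is fraction of cell area covered by stained E-selectin grains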;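 on nuclei count: 100% = median nuclei count of all wells on the same plate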); details: HUVEC TNFalpha-induced E-selectin immunofluorescence imaging, at 2 µM; inhibition: stronger effect = higher value; nuclei count: measured here: cell number, toxicity
[4] = target: Voltage-gated potassium channel subunit beta-2 (Rattus norvegicus) (UniProt P62483); assay: KvBeta enzyme negative modulators, primary screen, biochemical, NADPH fluorescence (AID 622;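 active means fluorescence slope higher than the sample average by over 3 SD, cut at about -0.22 in these data, passing the limit was not always enough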;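 further: slope of raw intensity against log time taken from 70 to 1610 s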); details: recombinant KvBeta, 4-cyanobenzaldehyde reduction, at 10 µM, stronger effect = higher value
Voltage-gated potassium channel subunit beta-2 (Rattus norvegicus), sequence (P62483 whole entry, looked up): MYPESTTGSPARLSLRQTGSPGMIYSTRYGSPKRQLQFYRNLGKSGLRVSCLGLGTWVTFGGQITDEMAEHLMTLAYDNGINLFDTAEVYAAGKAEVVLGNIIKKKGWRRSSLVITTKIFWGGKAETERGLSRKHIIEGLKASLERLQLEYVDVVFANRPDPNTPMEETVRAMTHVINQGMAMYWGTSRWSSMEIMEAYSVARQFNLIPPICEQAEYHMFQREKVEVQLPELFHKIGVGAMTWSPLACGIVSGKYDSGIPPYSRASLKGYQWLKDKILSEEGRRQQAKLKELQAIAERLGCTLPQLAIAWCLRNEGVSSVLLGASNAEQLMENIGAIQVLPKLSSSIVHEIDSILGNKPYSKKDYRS

[5] = target: Voltage-gated potassium channel subunit beta-2 (Rattus norvegicus) (UniProt P62483); assay: KvBeta positive modulators, primary screen, biochemical, NADPH fluorescence (AID 623;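 active means NADPH fluorescence slope more negative than the mean of all samples by about 3 SD, 99.7% confidence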;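 further: fluorescence intensity change per second fitted from 20 to 320 s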); details: Recombinant KvBeta, NADPH fluorescence decrease slope, 10 min; at 10 µM; stronger effect = lower value
[6] = target: Alpha-2C adrenergic receptor (Homo sapiens) (UniProt P18825); assay: modulators of alpha2C/GIRK thallium flux, primary screen, cell-based, HEK293 alpha2C/GIRK1/2 (AID 624); details: thallium flux BTC fluorescence, at 10 µM, actives lie on both sides;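 further: slope of fluorescence ratio to pre-addition baseline per second over 15 to 24 s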
Alpha-2C adrenergic receptor (Homo sapiens), sequence (P18825 whole entry, looked up): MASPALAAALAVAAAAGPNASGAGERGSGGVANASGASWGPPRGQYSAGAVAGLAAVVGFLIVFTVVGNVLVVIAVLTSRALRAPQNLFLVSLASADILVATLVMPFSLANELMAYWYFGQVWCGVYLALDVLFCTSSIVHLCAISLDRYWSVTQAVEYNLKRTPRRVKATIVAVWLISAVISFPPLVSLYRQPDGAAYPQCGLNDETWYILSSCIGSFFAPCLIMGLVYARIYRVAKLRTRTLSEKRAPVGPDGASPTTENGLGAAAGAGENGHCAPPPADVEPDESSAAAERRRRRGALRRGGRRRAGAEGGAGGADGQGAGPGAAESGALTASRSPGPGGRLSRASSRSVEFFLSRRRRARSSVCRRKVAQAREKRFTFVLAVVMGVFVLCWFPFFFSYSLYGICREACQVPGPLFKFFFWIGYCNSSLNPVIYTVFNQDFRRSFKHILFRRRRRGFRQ

[7] = inhibitors of Sendai virus-induced IRF3 signaling, primary screen, TLR/RLR signaling modifier project, cell-based, Sendai virus stimulus, luciferase, 10K MLSCN set (AID 602276;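 active means inhibition at or above 50% at 10 µM; inactive means inhibition below 50%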;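 further: firefly luciferase from ISG56 promoter only with Renilla not read in this screen; 0% = Sendai virus plus DMSO and 100% = medium plus DMSO without virus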); details: HEK293 RL24 IRF3 luciferase reporter, at 10 µM, stronger effect = higher value
[8] = inhibitors of poly I:C-induced TLR3 signaling, primary screen, cell-based, poly I:C stimulus, luciferase, 10K MLSCN set (AID 602277;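 active means inhibition of the reporter signal at or above 50%; inactive means inhibition below 50%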); details: HEK293-TLR3 RL24 IRF3 luciferase reporter, at 10 µM, stronger effect = higher value

SMILES	cell count [1]	inhibition [1]	inhibition of aggregation [2]	nuclei count [2] [%]	inhibition [3]	nuclei count [3] [%]	fluorescence slope [4]	NADPH fluorescence slope [5]	slope [6]	inhibition [7]	inhibition [8]
CCOC(=O)C(NC(C)=O)(Nc1ccc(S(=O)(=O)Nc2nccs2)cc1)C(F)(F)F (stereo not drawn)	523	-1% (inactive)	27% (inactive)	93.8	4.2% (inactive)	95.9	-0.645 (inactive)	1.5e-06 (inactive)	0.00657 (inactive)	14.8% (inactive)	30.2% (inactive)
CSCCC(NC(=O)c1ccco1)C(=O)O (stereo not drawn)	411	4.4% (inactive)	-0.5% (inactive)	105	-358% (inactive)	143	-0.534 (inactive)	-4e-05 (inactive)	0.00451 (inactive)	-9.48% (inactive)	-11.3% (inactive)
O=C(CSc1nnc(CNC(=O)c2c(F)cccc2Cl)o1)c1ccccc1	672	-19.6% (inactive)	40.1% (active)	100	-111% (inactive)	123	-0.406 (inactive)	-5.2e-05 (inactive)	0.00534 (inactive)	3.28% (inactive)	18.3% (inactive)
CCOC(=O)N1CCC(NC(=O)Cn2ncc3c4ccccc4n(C)c3c2=O)CC1	557	-1% (inactive)	-0.9% (inactive)	98.6	-47.7% (inactive)	105	-0.28 (inactive)	-2.3e-05 (inactive)	0.00602 (inactive)	14.9% (inactive)	26% (inactive)
CCOC(=O)c1cc2c(=O)n3ccccc3nc2n(Cc2ccccc2)c1=N	913	11.3% (inactive)	19.9% (inactive)	102	-109% (inactive)	117	-0.364 (inactive)	-2.8e-05 (inactive)	0.00332 (inactive)	6.32% (inactive)	33.2% (inactive)
CC(C)(C)SCCNC(=O)CN1C(=O)c2ccccc2S1(=O)=O	625	-4.2% (inactive)	-13.2% (inactive)	97.6	-29.7% (inactive)	106	-0.499 (inactive)	-8.2e-06 (inactive)	0.00704 (inactive)	3.26% (inactive)	-7.98% (inactive)
Cc1ccc(-c2ccc(=O)n(CCC(=O)NCCN3CCCCC3C)n2)cc1 (stereo not drawn)	216	4.2% (inactive)	-7.7% (inactive)	86.5	-4.1% (inactive)	100	-0.442 (inactive)	-2.5e-05 (inactive)	0.00419 (inactive)	1.11% (inactive)	2.82% (inactive)
CCOC(=O)c1cc(-c2ccc(N)cc2)sc1N	588	14.8% (inactive)	24% (inactive)	90.5	26.4% (inactive)	100	-0.433 (inactive)	-7.7e-05 (inactive)	0.00189 (inactive)	-50.5% (inactive)	-117% (inactive)
CCOC(=O)N1CCC(NC(=O)CS(=O)(=O)Cc2nc(-c3ccccc3C)oc2C)CC1	699	-7.5% (inactive)	2.1% (inactive)	96.6	-66.8% (inactive)	119	-0.513 (inactive)	-2.7e-05 (inactive)	0.00671 (inactive)	9.06% (inactive)	-5.43% (inactive)
CC(=O)c1cnc2cc(-c3ccccc3)nn2c1C	283	7.2% (inactive)	26.1% (inactive)	84.2	-84.1% (inactive)	97.5	-0.343 (inactive)	-5.4e-05 (inactive)	0.00763 (inactive)	-65.5% (inactive)	-115% (inactive)
O=C(/C=C1\NC2(CCCC2)Cc2ccccc21)N1CCOCC1	637	-1.6% (inactive)	-19.3% (inactive)	88.6	-93.5% (inactive)	134	-0.534 (inactive)	-4.8e-05 (inactive)	0.00501 (inactive)	14.1% (inactive)	16.1% (inactive)
CCCCC(NS(=O)(=O)c1ccc(OC)cc1)C(=O)O (stereo not drawn)	386	8.8% (inactive)	-16.5% (inactive)	108	-31.9% (inactive)	118	-0.448 (inactive)	-4e-05 (inactive)	0.0033 (inactive)	7.54% (inactive)	39% (inactive)
O=C(O)c1cc(-c2ccccc2Cl)n[nH]1	240	8% (inactive)	-10.1% (inactive)	109	-51% (inactive)	97.9	-0.604 (inactive)	-2e-05 (inactive)	0.00669 (inactive)	11.2% (inactive)	22.8% (inactive)
COc1ccc(OCC(=O)Nc2cccc3ncccc23)cc1	629	-16.2% (inactive)	31.6% (inactive)	84.8	23.2% (inactive)	95.6	-0.622 (inactive)	-5.4e-05 (inactive)	0.00436 (inactive)	1.02% (inactive)	-8.12% (inactive)
COc1ccc(C(=O)Nn2c(C3CCC3)nc3ccccc3c2=O)c(OC)c1	657	-10.2% (inactive)	-14% (inactive)	111	14.7% (inactive)	129	-0.585 (inactive)	-7.6e-07 (inactive)	0.00893 (inactive)	-0.704% (inactive)	5.08% (inactive)
CCOC(=O)c1c(C)[nH]c(C(=O)Cn2c(=O)c3c(ncn3CC)n(Cc3ccccc3)c2=O)c1C	752	4% (inactive)	8.3% (inactive)	88.5	-32.2% (inactive)	127	-0.29 (inactive)	-3.2e-05 (inactive)	0.00419 (inactive)	15.3% (inactive)	24.5% (inactive)
CC(C)OC(=O)CSc1nnc(-c2ccccn2)n1-c1ccccc1	306	1.6% (inactive)	-8.2% (inactive)	102	-11.2% (inactive)	99.6	-0.429 (inactive)	-7.9e-05 (inactive)	0.00479 (inactive)	4.23% (inactive)	6.06% (inactive)
CCC1(NC(C)=O)CC2CC1CC2NC(C)=O (stereo not drawn)	340	-1.4% (inactive)	-4.3% (inactive)	100	-37.4% (inactive)	103	-0.614 (inactive)	-1.3e-05 (inactive)	0.00321 (inactive)	1.63% (inactive)	3.3% (inactive)
CCN(CCCNC(=O)CC1Oc2ccc(C)cc2NC1=O)Cc1ccccc1 (stereo not drawn)	548	5.1% (inactive)	30.8% (inactive)	102	-42.9% (inactive)	128	-0.495 (inactive)	-4.4e-05 (inactive)	0.00631 (inactive)	-5.16% (inactive)	30.7% (inactive)
O=C(COc1ccc(Cl)cc1)NCc1nnc(SCC(=O)Nc2ccc3c(c2)OCCO3)o1	375	0% (inactive)	4.2% (inactive)	99.9	-9.1% (inactive)	119	-0.359 (inactive)	-3.4e-06 (inactive)	0.00522 (inactive)	-4.54% (inactive)	-2.34% (inactive)
CCS(=O)(=O)N1CCC(C(=O)NCCc2ccc(C)cc2)CC1	646	-10.6% (inactive)	2.7% (inactive)	81.2	-178% (inactive)	136	-0.596 (inactive)	1.4e-05 (inactive)	0.00666 (inactive)	-2.06% (inactive)	10.2% (inactive)
C=Cn1nc(C)c2ccccc2c1=O	655	-2.6% (inactive)	16.4% (inactive)	114	-27.2% (inactive)	137	-0.344 (inactive)	-2.7e-05 (inactive)	0.00755 (inactive)	3.73% (inactive)	1.18% (inactive)
Cc1ccccc1-n1c(=O)c2ccccc2n2nnnc12	789	-6.4% (inactive)	-0.5% (inactive)	125	-23.1% (inactive)	103	-0.517 (inactive)	2.5e-05 (inactive)	0.00577 (inactive)	-17% (inactive)	-4.05% (inactive)
O=C1CCCC2=C1C(c1cccc(Br)c1)n1nc(-c3ccco3)nc1N2 (stereo not drawn)	568	-1.5% (inactive)	-10.2% (inactive)	100	11.1% (inactive)	109	-0.523 (inactive)	-2.2e-05 (inactive)	0.00646 (inactive)	9.76% (inactive)	24.2% (inactive)
CCCn1c(-c2ccc(F)cc2)cnc1SCC(=O)O	431	9.9% (inactive)	-4.3% (inactive)	106	-63.4% (inactive)	106	-0.622 (inactive)	-3.6e-05 (inactive)	0.00449 (inactive)	16.2% (inactive)	19.8% (inactive)
O=C(NCc1ccccn1)C(C(=O)c1ccc(F)cc1)n1ccccc1=O (stereo not drawn)	531	-1.5% (inactive)	3.1% (inactive)	70.7	-117% (inactive)	219	-0.472 (inactive)	-3.8e-05 (inactive)	0.0066 (inactive)	-10.6% (inactive)	3.51% (inactive)
COc1cccc(Cn2c(-c3nonc3N)nc3ccccc32)c1	306	-4.8% (inactive)	-97% (inactive)	1.8	-97% (inactive)	113	-0.556 (inactive)	-8.2e-05 (inactive)	0.00614 (inactive)	7.76% (inactive)	57.2% (active)
CC1CCCCC1NC(=O)Cn1nnc(-c2ccc(Cl)cc2)n1 (stereo not drawn)	447	1.9% (inactive)	-8.6% (inactive)	92.4	-27.6% (inactive)	99.4	-0.578 (inactive)	-2.2e-05 (inactive)	0.00728 (inactive)	-4.91% (inactive)	-12% (inactive)
